Drawing on the antibiotic and cytotoxicity screens of Wong et al. (2023), this text covers cytotoxicity call for 20 compounds.

Among all 39,000 compounds or so, about 3,300 (8.5%) were called active. For the sample, actives were picked, then their nearest neighbours and some compounds at random.

For this test, the system named is HepG2. Briefly: cytotoxicity call (relative viability < 0.9). Particulars: 10 µM.
As for `CC(C)c1c(C(=O)Nc2ccccc2)c(-c2ccccc2)c(-c2ccc(F)cc2)n1CCC(O)CC(O)CC(=O)[O-].[Ca+2]` (stereo not given), the cytotoxicity call was “inactive”.

Regarding `O=C(CS)NCCCCCCNC(=O)[C@@H]1C[C@@H]2C(=O)N3CCC[C@H]3C(=O)N2[C@@H]1c1cccc(OCCO)c1`, the cytotoxicity call was “inactive”.

In the case of `C[C@H]1CN([C@@H](C)CO)C(=O)c2cccc(NC(=O)Nc3ccc(F)cc3)c2O[C@H]1CN(C)S(C)(=O)=O`, the cytotoxicity call is “inactive”.

Take `COc1cccc2c1C(=O)c1c(O)c3c(c(O)c1C2=O)C[C@@](O)(C(C)=O)C[C@@H]3O[C@H]1C[C@H](N)[C@H](O)[C@H](C)O1`: the cytotoxicity call was “active”.

With `CC(C)NC(=O)Nc1cccc2c1O[C@H](CN(C)S(=O)(=O)c1ccccc1)[C@@H](C)CN([C@H](C)CO)C2=O`, the cytotoxicity call is “inactive”.

`CCCc1cc(C)[nH]c(=O)c1CNC(=O)c1cc(-c2ccc(N3CCN(C(C)C)CC3)nc2)cc2c1cnn2C(C)C`: the cytotoxicity call was “active”.

Turning to `CCc1c(c/2[nH]c1/C=C/1\N=C(/C(=C/3\N=C(/C=C/4\N/C(=C2)C(=C4C)C=C)[C@@H](C)[C@@H]3CCC(=O)O)CC(=O)N[C@@H](CC(=O)O)C(=O)O)C(=C1C)C(=O)O)C`, the cytotoxicity call is “inactive”.

With `C[C@H]1CN([C@@H](C)CO)S(=O)(=O)c2ccc(C#Cc3cccnc3)cc2O[C@H]1CN(C)CC1CCOCC1`, the cytotoxicity call is “inactive”.

For the compound `C[C@@H]1CN([C@H](C)CO)C(=O)c2cc(NC(=O)c3ccccc3)ccc2O[C@@H](C)CCCCO[C@H]1CN(C)S(=O)(=O)c1ccccc1`, the cytotoxicity call was “active”.

In the case of `COC1OC2OC3(C)CCC4C(C)CCC(C1C)C24OO3` (stereo not given), the cytotoxicity call was “inactive”.

On to `CN1CCN(C(=O)C[C@H]2CC[C@@H]3[C@H](COC[C@H](O)CN3S(=O)(=O)c3cccc(Cl)c3)O2)CC1`, for which the cytotoxicity call is “inactive”.

As to `C[C@@H]1CCCCO[C@H](CN(C)C(=O)c2ccccc2)[C@@H](C)CN([C@@H](C)CO)C(=O)c2cc(NC(=O)CCC(F)(F)F)ccc2O1`, the cytotoxicity call is “inactive”.

`COc1ccc([Si](C)(C)[C@H]2[C@H](CCn3cc(CCO)nn3)O[C@@]3(C(=O)N(C)c4ccccc43)[C@@H]2C)cc1`: the cytotoxicity call is “inactive”.

With `Cc1ccc(S(=O)(=O)Nc2ccc3c(c2)C(=O)N([C@@H](C)CO)C[C@H](C)[C@H](CN(C)Cc2ccc(-c4ccccc4)cc2)O3)cc1`, the cytotoxicity call was “inactive”.

As for `C[C@H](CO)N1C[C@H](C)[C@H](CN(C)C(=O)Nc2cccc3ccccc23)Oc2ccc(NS(=O)(=O)c3cccs3)cc2CC1=O`, the cytotoxicity call is “inactive”.

Turning to `C[C@@H]1CN([C@@H](C)CO)C(=O)c2cc(NS(=O)(=O)c3ccc(Cl)cc3)ccc2O[C@@H](C)CCCCO[C@@H]1CN(C)C(=O)NC1CCCCC1`, the cytotoxicity call is “inactive”.

With `C[C@@H]1CN([C@H](C)CO)C(=O)c2cccc(NS(=O)(=O)c3cccs3)c2O[C@@H]1CN(C)Cc1ccncc1`, the cytotoxicity call was “inactive”.

Turning to `NNc1ccc2c(N)[nH]nc2c1`, the cytotoxicity call was “inactive”.

In the case of `C=CCOC(=O)[C@@H]1[C@H]2C(=O)O[C@H](c3ccccc3)[C@H](c3ccccc3)N2[C@H](c2ccc(OCCOC(=O)[C@@H]3C[C@@H]4C(=O)NCC(=O)N4[C@@H]3c3cccc(OCCO)c3)cc2)[C@@]12C(=O)Nc1ccccc12`, the cytotoxicity call is “inactive”.

For `COc1ccc(CN(C)C[C@@H]2OCCCC[C@@H](C)Oc3ccc(NC(=O)Nc4ccc(F)cc4)cc3C(=O)N([C@@H](C)CO)C[C@H]2C)cc1`, the cytotoxicity call was “active”.
